PubChem BioAssay AID2314 (National Center for Advancing Translational Sciences (NCATS), 2010)
Out of some 300,000 compounds screened, about 37,000 (12%) were called active. For the sample, actives were picked, then their nearest neighbours and some compounds at random. Unmarked numbers belong to inactive results. No stated cut-off is given here; in the data, active means max response mostly above about 13% (no sharp cut-off); inactive means mostly below about 14%.

experiment: Cycloheximide Counterscreen for Small Molecule Inhibitors of Shiga Toxin; conditions: cell reporter, cycloheximide protein synthesis inhibition counterscreen; stronger effect = higher value; further: read at 38.3 µM for the half of the compounds with a filed dose; 0% is about no effect

| SMILES | max response |
| --- | --- |
| CCOC(=O)c1ccccc1C(=O)N1CCOCCOCCOCC1 | -3.37% |
| CC(=O)Nc1cccc(C(=O)Nc2nc(C)cs2)c1 | 27.2% (active) |
| CC(=O)c1ccc(N2CCN(S(=O)(=O)c3ccc4c(c3)CC(=O)N4C)CC2)cc1 | 11.5% |
| CCCCn1c(N)c(N(CC)C(=O)c2ccccc2C(F)(F)F)c(=O)[nH]c1=O | -3.22% |
| Nc1cccc(CCc2nc3ccccc3[nH]2)c1 | 24% (active) |
| CC(C)NS(=O)(=O)c1ccc(OCC(=O)NC2CCCCCC2)cc1 | 1.29% |
| CC1CCCCN1C(=S)NCc1ccccc1 (stereo not given) | 0.333% |
| CC1CN(c2nc(Nc3ccccc3)nc(N)c2[N+](=O)[O-])CC(C)O1 (stereo not given) | 1.21% |
| O=C(Cc1cccc2ccccc12)Nc1ccc2oc(-c3ccccc3)nc2c1 | 51.7% (active) |
| O=C(Nc1cccnc1Cl)c1cc(-c2cccc(Cl)c2)on1 | -5.45% |
| Cc1cc(Cl)nc(NC(=O)Nc2cccc(Cl)c2)n1 | 19.5% (active) |
| O=S(=O)(NC1CC1)c1ccc(F)c(F)c1 | -2.05% |
| COc1ccc(S(=O)(=O)Nc2ccc3c(c2)OCO3)cc1Cl | 1.12% |
| c1ccc(-n2nnnc2NC2CCCCCC2)cc1 | -1.89% |
| O=C(CN1CCN(c2ccccn2)CC1)NC1CCCCC1 | 9.34% |
| COc1ccccc1C1/C(=C(/O)c2ccc(C)cc2)C(=O)C(=O)N1Cc1ccco1 (stereo not given) | 3.34% |
| COc1ccc(Cl)cc1NS(=O)(=O)c1cccc(C(=O)NCC2CCCO2)c1 (stereo not given) | -3.64% |
| Cc1ccc(Cn2c(=N)c(S(=O)(=O)c3ccc(C)cc3)cc3c(=O)n4ccccc4nc32)cc1 | -2.4% |
| O=C(O)c1ccc(-n2nc(-c3ccccc3)c3ccccc3c2=O)cc1 | 15% |
| CCCCNC(=S)N/N=C1\CCCCc2ccccc21 | -5.15% |
| N#C/C(=C1\CCCN1)c1nc(-c2ccccc2)cs1 | 23% (active) |
| Cc1nnc(NC(=O)/C=C/c2ccco2)s1 | 25.7% (active) |
| COc1cc(CN2CC(C)CC(C)C2)cc([N+](=O)[O-])c1O (stereo not given) | -0.873% |
| CN(C)C(=O)c1ccc(NC(=O)c2ccccc2-c2ccccc2)cc1 | -3.02% |

| SMILES | max response |
| --- | --- |
| COc1ccc(Cc2nnnn2CC(=O)O)cc1 | -1.14% |
| COc1cccc(CNS(=O)(=O)c2ccc3c(c2)CC(C)N3C(C)=O)c1 (stereo not given) | 4.58% |
| COc1ccc(NC(=O)CN2C(=O)COc3ccc(S(=O)(=O)N4CCOCC4)cc32)c(OC)c1 | -3.45% |
| COc1ccc(C(=O)OCC(=O)NCC2CCCO2)cc1[N+](=O)[O-] (stereo not given) | 0.371% |
| OC(CNCc1ccc(Cl)c(Cl)c1)c1ccccc1 (stereo not given) | 9.74% |
| CCOc1ccccc1CNS(=O)(=O)c1cc(-c2cc(C)no2)ccc1C | 5.17% |
| O=C1CCCN1CCCNC(=S)Nc1ccc(F)c(Cl)c1 | 11.5% |
| CSc1nnc2ccc(-c3ccc(C)cc3)nn12 | 8.85% |
| O=C1CCC(C(=O)N2CCN(c3ccccc3Cl)CC2)CN1CC1CCCCC1 (stereo not given) | 9.87% |
| Cc1cccc(C(=O)Nc2ccc3c(c2)C(=O)N(CC(C)C)C3=O)c1 | 10.4% |
| Cc1ccc2c(C)c(C(=O)N(C)CCC3CCCCO3)oc2c1C (stereo not given) | 17.8% |
| Cc1ccc(OCCCC(=O)Nc2ccc(S(=O)(=O)Nc3cc(C)nc(C)n3)cc2)cc1 | -2.32% |
| COc1ccc(C(CNC(=O)c2cc3c(s2)CCCC3)N2CCOCC2)cc1 (stereo not given) | 5.2% |
| Cc1ccccc1NC(=O)NCc1ccco1 | 9.11% |
| COc1ccc(C(=O)CC2C(=O)N(C)C(=O)N(C)C2=O)cc1 | 4.98% |
| Cc1oc(-c2ccccc2Cl)[n+]([O-])c1C | -1.24% |
| COc1ccc(NC(=O)CN(C)C(=O)CNC(=O)C2CCCCC2)cc1 | 4.44% |
| COC(=O)c1ccc(S(=O)(=O)NCc2ccccc2)n1C | -1.21% |
| O=C(O)CSCc1nc2ccccc2s1 | 27.6% (active) |
| S=c1[nH]nc(-c2cccs2)n1/N=C/c1cccs1 | 8.89% |
| NS(=O)(=O)c1ccc(CCNC(=O)c2nc(CS(=O)(=O)c3ccc(Cl)cc3)no2)cc1 | -2.33% |
| COc1ccc2nc(SCC(=O)Nc3c(C)cc(C)cc3C)[nH]c2c1 | -5.11% |
| COc1cccc(NC(=S)NCc2ccco2)c1 | 18.2% (active) |
| CCOC(=O)/C=C/C(=O)OCC(=O)NC(c1ccccc1)c1ccccc1 | 19.8% (active) |

| SMILES | max response |
| --- | --- |
| CCOC(=O)C1C(c2ccc(Cl)cc2)NC(=S)NC1(O)C(F)(F)F (stereo not given) | -4.55% |
| COc1ccc(C(=O)CCc2ccccc2O)c(OC)c1 | 32.7% (active) |
| O=C(Nc1cc(N2CCOCC2)ncn1)NC1(C(F)(F)F)Oc2ccc(Cl)cc2O1 (stereo not given) | 45.4% (active) |
| O=C(Cc1ccccc1)Nc1c(C(=O)N2CCCCCC2)cnn1-c1ccccc1 | -1.98% |
| CC(C)(C)OC(=O)NNc1c2ccccc2nc2ccccc12 | 11.3% (active) |
| O=C(COc1ccccc1[N+](=O)[O-])NC1CC1 | 1.49% |
| Cn1nc([N+](=O)[O-])nc1Sc1ccc(C(C)(C)C)cc1 | -3.02% |
| CCc1ccc(NC(=O)N[C@H](C(=O)O)C(C)CC)cc1 (stereo not given in full) | 9.38% |
| COc1ccc(C(=O)CSc2nnc(-c3ccco3)o2)cc1 | 11.4% |
| COc1ccc(S(=O)(=O)NC(C)C(=O)N2CCCCCC2)cc1 (stereo not given) | -0.827% |
| Cc1cc(C(=O)OCC(=O)N2c3ccccc3NC(=O)C2(C)C)c(C)n1-c1ccccc1 | -2.79% |
| COc1ccc(/C=C2/S/C(=N/N=C3\CC4CCC3(C)C4(C)C)NC2=O)cc1 (stereo not given) | 8.52% |
| COc1ccc(-n2nc3c(N4CCC(C(=O)NCc5ccccc5)CC4)nnc(C)c3c2C)cc1 | -13.3% |
| CCc1ccc(-c2nc(SCC(=O)NC3CCCC3)n[nH]2)cc1 | 18.2% (active) |
| CC1Sc2ccc(S(=O)(=O)CCC(=O)NCc3ccccc3Cl)cc2NC1=O (stereo not given) | -2.98% |
| O=C(Nc1ccccc1C(=O)O)c1cc(S(=O)(=O)N2CCCCC2)cs1 | -3.51% |
| Cc1cccn2c(=O)c(/C=C(\C#N)C(N)=O)c(N3CCCCCC3)nc12 | 12.8% |
| Cc1cc(N2CCN(c3ccc(F)cc3)CC2)n2ncnc2n1 | 1.63% |
| C=CCNC(=O)c1csc(-c2ccccc2)n1 | 28.5% (active) |
| Cc1ccc(SCC(=O)Nc2ccc3c(c2)OCCO3)cc1 | 73.6% (active) |
| CCOC(=O)C1(Cc2cccc(OC)c2)CCN(Cc2csc(C(C)=O)c2)CC1 | -2.31% |
| Cc1cc(Nc2ccccc2)n(C(=O)c2ccc(N)cc2)n1 | 24% (active) |
| Cc1nn(-c2ccccc2)c(NC(=O)c2cccs2)c(-c2ccc(Cl)cc2)c1=O | -4.56% |
| CCOC(=O)c1ccc(-c2ccc(C(=O)Nc3cccnc3)o2)cc1 | 32.1% (active) |

| SMILES | max response |
| --- | --- |
| CCOc1ccc(NC(=O)c2ccc(NC(=O)C3CCCO3)cc2)cc1 (stereo not given) | 14.7% |
| CCCN(CCC)c1ccc(C(O)c2nnc(-c3ccccc3)o2)cc1 (stereo not given) | 26.9% |
| COc1ccc(C(=O)Nc2ccc3nc(N4CCCCC4)cc(C)c3c2)cc1OC | -1.84% |
| CC(C)(C)[C@H]1C=C(C(=O)NCc2ccccc2)O[C@@H](OCc2ccc(CO)cc2)C1 | -1.33% |
| CCNC(=S)N(CCN(CC)CC)Cc1cc2cc3c(cc2[nH]c1=O)OCO3 | -2.69% |
| O=C(CSc1nnc(-c2ccncc2)o1)NCc1ccc(Cl)cc1 | -4.87% |
| COc1ccc(NC(=O)N2CCCC(c3nc(-c4ccc(F)cc4)no3)C2)cc1 (stereo not given) | 27.8% (active) |
| CCCOC(=O)Nc1ccccc1C(N)=O | -2.21% |
| Cc1cc(C)nc(SC2CCCCC2NS(=O)(=O)c2ccc(Cl)cc2)n1 (stereo not given) | -1.57% |
| Cc1ccccc1N1C(=O)C(Oc2ccc(Cl)cc2)C1CNCC1CCCO1 (stereo not given) | 0.428% |
| CCOC(=O)N1CCN(S(=O)(=O)c2ccc(Br)cc2)CC1 | -0.649% |
| Cc1cc2occ(CC(=O)NNC(=O)c3ccccc3F)c2cc1C | -1.94% |
| CC(C)c1nc2sc3c(c2c(=O)n1N)CC(C)(C)OC3 | 11.6% |
| OCCNc1nc(Nc2ccc(Cl)c(Cl)c2)nc2ccccc12 | 10.5% (active) |
| COc1ccc(-c2nnc(SC(C)C#N)o2)cc1 (stereo not given) | 27.2% |
| COc1ccccc1-c1noc(CSc2nc(C)cc(=O)[nH]2)n1 | 1.82% |
| COCn1c(COc2ccccc2)nc2ccccc21 | 36.4% (active) |
| Cc1cc(Cl)ccc1NC(=S)N1CCC(C(N)=O)(N2CCCCC2)CC1 | -2.11% |
| CCc1cccc(CC)c1NC(=O)COc1ccccc1C(=O)c1cc(C#N)c(=O)n(C2CCCCC2)c1 | 5.88% |
| NC(=O)CN1CCCC1c1ccc2c(c1)OCCO2 (stereo not given) | 10.4% |
| Cc1cc(C(=O)OCC(=O)Nc2nccs2)c2ccccc2n1 | -4.23% |
| Oc1ccc(Cl)cc1C1C=C(c2ccc3c(c2)OCO3)NC(c2ccc(F)c(Br)c2)N1 (stereo not given) | 50.7% (active) |
| COc1ccc(Oc2cn[nH]c2-c2ccc(OC)cc2O)cc1 | 2.15% |
